Assay results as given in PubChem BioAssay (NCATS).
Records with an inconclusive call do not appear. Active and inactive are the calls of the source. Unless noted, calls follow the shape of the dose curve; as a rule, active = well fitted curve in the direction sought with a large enough effect; inconclusive = small, poorly fitted or top-dose-only effect, or another doubt; inactive = no such curve, though single readings can be large; an effect the other way counts as inactive or inconclusive.

Experiments:
[1] = Cell Viability - BJ (AID 421; calls by dose curve;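 also: potency is read from the fitted curve at half-maximal effect; cells exposed to compound for 40 hours at 37 °C before readout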); conditions: BJ fibroblast viability, qHTS
How it was run: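 Normal human BJ foreskin fibroblasts, 1500/well in complete medium, treated 40 hr at 37 °C. Cellular ATP by CellTiter-Glo luminescence; normalized to DMSO and 100 uM tamoxifen, AC50 from Hill fit.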

[2] = Cell Viability - Jurkat (AID 426;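 active = dose-dependent loss of cell ATP signal giving a full or clear fitted curve, ranked by lower potency value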;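 also: potency is read from the fitted curve at half-maximal effect; cells exposed to compound for 40 hours at 37 °C before ATP read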); conditions: qHTS
How it was run: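 Cytotoxicity taken as drop in cellular ATP (CellTiter-Glo luminescence, 20 min room temperature) after 40 hr, 37C treatment of 5000 Jurkat Clone E6-1 cells per well; concentration-response fitted with Hill equation for AC50.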

[3] = Cell Viability - HepG2 (AID 433; calls by dose curve;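 also: potency is read from the fitted curve at half-maximal effect; potency for ATP loss meaning cytotoxicity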); conditions: qHTS
How it was run: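 Read-out is luciferase-based quantitation of cellular ATP as a measure of viable HepG2 cells after 40 h treatment at 37 °C. Signal decrease is scaled between DMSO-only and 100 uM tamoxifen controls, with AC50 fitted by the Hill equation.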

[4] = Cell Viability - MRC5 (AID 434; calls by dose curve;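 also: potency is read from the fitted curve at half-maximal effect; cells exposed to compound for 40 hours at 37 °C; potency reflects cytotoxicity seen as loss of intracellular ATP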); conditions: MRC5 lung fibroblast viability, qHTS
How it was run: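 AC50 values come from Hill-equation fits of intracellular ATP loss, measured by CellTiter-Glo luminescence. Normal lung fibroblasts (MRC5) had 40 hr compound treatment at 37 C, normalized between DMSO and 100 uM tamoxifen.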

[5] = Cell Viability - SK-N-SH (AID 435; calls by dose curve; also: potency is read from the fitted curve at half-maximal effect); conditions: SK-N-SH neuroblastoma cell viability qHTS
How it was run: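 Luminescent ATP signal served as the viability read-out after 40 hours of compound treatment of human neuroblastoma SK-N-SH cells. Concentration-response data, scaled between DMSO and 100 uM tamoxifen, gave AC50 values by standard Hill modeling.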

[6] = molecular target: Mitogen-activated protein kinase 10 (Mus musculus) (UniProt Q61831); assay: JNK3 AlphaScreen Assay (AID 530; active = well fitted curve in either direction with a large enough effect, not every such curve was filed as active;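 also: kinase came from lysate of stimulated human HepG2 cells; signal reports phosphorylation of biotinylated GST-cJun 1-79 at Ser73 with 10 µM ATP; % is scaled to controls: 0 for no effect and ±100 for the full control effect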); conditions: JNK3 lysate, c-Jun phosphorylation; series mostly up to 57.1 µM
How it was run: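 qHTS titrations with 15 min compound pre-incubation before adding ATP (10 uM final). Read-out: AlphaScreen of Ser73-phosphorylated biotin-GST-cJun using HepG2 lysate JNK3 activated by IL-1β and TNFα.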

[7] = Cell Viability - N2a (AID 540); conditions: N2a mouse neuroblastoma cell viability; activity change, negative = cytotoxicity: at 92.2 µM (top of the series);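 also: plate controls were DMSO alone for no effect and tamoxifen control for full effect; nearly all actives have a fitted effect of over 45% in size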
How it was run: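 CellTiter-Glo ATP luminescence, read 20 min after reagent at room temperature, reported viability following 40 h compound treatment at 37 °C. N2a mouse neuroblastoma cells seeded 1500/well; Hill equation gave AC50.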

[8] = Cell Viability - NIH 3T3 (AID 541); conditions: NIH 3T3 cell viability, qHTS; activity change, negative = cytotoxicity: at 92.2 µM (top of the series);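 also: plate controls were DMSO alone for no effect and tamoxifen positive control for full effect; nearly all actives have a fitted effect of over 25% in size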
How it was run: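 Intracellular ATP (CellTiter-Glo luminescence, 20 min at room temperature) measured after 40 hr compound exposure at 37 °C of 1000 NIH 3T3 mouse fibroblasts/well in complete medium; AC50 derived by Hill-equation modelling of qHTS concentration-response curves.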

[9] = Cell Viability - HUV-EC-C (AID 542); conditions: HUV-EC-C endothelial cell viability, qHTS; series mostly up to 92.2 µM; also: % is scaled to controls: 0 for no effect and ±100 for the full control effect; nearly all actives have a fitted effect of over 35% in size
How it was run: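 CellTiter-Glo luminescence measured ATP loss in HUV-EC-C cells (1000/well) after 40 hr compound exposure at 37 °C, in complete culture medium. Concentration-response data were Hill-fitted to give AC50.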

[10] = Cell Viability - H-4-II-E (AID 543); conditions: H-4-II-E rat hepatoma viability; series mostly up to 92.2 µM; also: % is scaled to controls: 0 for no effect and ±100 for the full control effect; nearly all actives have a fitted effect of over 35% in size
How it was run: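 CellTiter-Glo luminescence (intracellular ATP) measured after 40 h compound exposure at 37 °C in H-4-II-E rat hepatoma cells seeded at 1500/well. Values are AC50s fitted with the standard Hill equation.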

[11] = Cell Viability - SH-SY5Y (AID 544); conditions: SH-SY5Y neuroblastoma cell viability; viability change, negative = cytotoxic: at 92.2 µM (top of the series); also: nearly all actives have a fitted effect of over 55% in size
How it was run: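 Cytotoxicity measured via ATP-dependent luciferase luminescence (CellTiter-Glo) following 40 h, 37 °C exposure of 1500 SH-SY5Y cells per well. Concentration-response data were fitted with the standard Hill equation to give AC50.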

[12] = Cell Viability - Renal Proximal Tubule (AID 545); conditions: renal proximal tubule cells viability, primary cells of rat origin; series mostly up to 91.7 µM; also: nearly all actives have a fitted effect of over 40% in size
How it was run: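 Luminescent ATP signal (CellTiter-Glo) served as the viability read-out after 40 hr compound exposure of freshly isolated rat proximal tubule cells at 37 °C. Concentration-dependent ATP loss was fitted with the Hill equation to give AC50.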

[13] = Cell Viability - Mesenchymal (AID 546); conditions: mesenchymal cells viability, qHTS; series mostly up to 91.7 µM;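 also: cells exposed to compound for 40 hours before reading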
How it was run: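 CellTiter-Glo luminescence (intracellular ATP, 20 min room temperature) after 40 hr compound exposure at 37 °C of 1000 glomerulus-derived human kidney mesenchymal cells/well; AC50 values obtained by fitting qHTS concentration-response data to the Hill equation.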

[14] = Cellular Toxicity (caspase-3) HepG2 (AID 654); conditions: HepG2 caspase-3 activation, luminescence; series mostly up to 92.2 µM;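 also: cells exposed to compound for 16 hours before reading; 0% = DMSO alone and 100% = caspase signal from 100 µM tamoxifen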
How it was run: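 Caspase 3/7 activation is measured as a luminescence increase (aminoluciferin substrate) after 16 h compound exposure of human hepatocarcinoma HepG2 cells. AC50 values are Hill fits, scaled between DMSO baseline and 100 uM tamoxifen stimulation.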

[15] = Cellular Toxicity (caspase-3) Jurkat (AID 655); conditions: Jurkat caspase-3 activation, luminescence; caspase-3 activation: at 92.2 µM (top of the series), DMSO = 0%, tamoxifen = 100%;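 also: cells exposed to compound for 16 h at 37 °C before reading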
How it was run: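 5000 Jurkat cells/well; compound 16 hr, 37 °C; Caspase-Glo 3/7 added, 20 min RT; luminescence read. Norm: DMSO = 0%, tamoxifen 100 uM = 100%. AC50, Hill model.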

[16] = Cellular Toxicity (caspase-3) HUV-EC-C (AID 656); conditions: HUV-EC-C cells, caspase-3 activation (apoptosis), vehicle = 0, 100 µM tamoxifen = 100%; series mostly up to 92.2 µM
How it was run: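 qHTS; HUV-EC-C, 1000 cells/well; 5 hr settle, 16 hr cmpd, 37°C; Caspase-Glo 3/7, 20 min RT; luminescence. Norm: DMSO = 0%, tamoxifen 100 uM = 100%. Hill-fit AC50.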

[17] = Cellular Toxicity (caspase-3) SHSY5Y (AID 657); conditions: SH-SY5Y caspase-3 activation, DMSO zero, 10 µM staurosporine = 100%; series mostly up to 91.7 µM;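 also: cells exposed to compound for 16 hours at 37 °C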
How it was run: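 qHTS, SH-SY5Y, 1500 cells/well, 5 h pre-incubation 37 °C; compound 16 h 37 °C; Caspase-Glo 3/7 1 h RT; luminescence. Norm.: DMSO = 0, 10 uM staurosporine = 100%. Hill fit → AC50.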

[18] = Cellular Toxicity (caspase-3) BJ (AID 658); conditions: BJ fibroblasts, luminescence, normalized: DMSO 0%, staurosporine 100%; series mostly up to 91.7 µM;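 also: cells exposed to compound for 16 hours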
How it was run: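 Caspase-Glo 3/7 luminescence, read 1 hr after reagent at room temperature, in normal BJ fibroblasts exposed 16 hours at 37 °C. AC50 values from Hill-equation concentration-response, scaled between DMSO basal and 10 uM staurosporine as 100%.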

[19] = Cellular Toxicity (caspase-3) MRC-5 (AID 659); conditions: MRC-5 cells, luminescence, normalized: DMSO 0%, 10 µM staurosporine 100%; series mostly up to 91.7 µM
How it was run: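 Luminescent Caspase-Glo 3/7 read-out (1 h, room temperature) after a 16 h, 37 °C compound exposure of MRC-5 lung fibroblasts at 1500 cells/well. Concentration-response AC50 from Hill equation; 0% DMSO, 100% 10 uM staurosporine.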

COC(=O)c1ccccc1
inactive: Potency [1] > 92 µM | Potency [2] > 92 µM | Potency [3] > 92 µM | Potency [4] > 92 µM | Potency [5] > 92 µM | outcome [6] | activity change, negative = cytotoxicity [7] -10.2% | Potency [8] | Potency [9] | Potency [10] | Potency [11] | Potency [12] | Potency [13] | Potency [14] | caspase-3 activation [15] 2.94% | outcome [16] | outcome [17] | outcome [18] | outcome [19]

C1CCOC1
inactive: Potency [1] > 92 µM | Potency [2] > 92 µM | Potency [3] > 92 µM | Potency [4] > 92 µM | Potency [5] > 92 µM | outcome [6] | activity change, negative = cytotoxicity [7] 3.61% | Potency [8] | Potency [9] | Potency [10] | Potency [11] | Potency [13] | Potency [14] | caspase-3 activation [15] -0.19% | outcome [16] | outcome [17] | outcome [18]

O=[N+]([O-])c1ccc(NCCO)c(OCCO)c1
inactive: Potency [1] > 92 µM | Potency [2] > 92 µM | Potency [3] > 92 µM | Potency [4] > 92 µM | Potency [5] > 92 µM | outcome [6] | activity change, negative = cytotoxicity [7] -0.601% | Potency [8] | Potency [11] | Potency [13] | Potency [14] | caspase-3 activation [15] 3.12% | outcome [16] | outcome [17] | outcome [18] | outcome [19]

COC(=O)CC#N
inactive: Potency [1] > 92 µM | Potency [2] > 92 µM | Potency [3] > 92 µM | Potency [4] > 92 µM | Potency [5] > 92 µM | outcome [6] | activity change, negative = cytotoxicity [7] -15.8% | Potency [8] | Potency [9] | Potency [10] | Potency [11] | Potency [12] | Potency [13] | caspase-3 activation [15] 1.32% | outcome [16] | outcome [17] | outcome [18] | outcome [19]

CCN(CC)c1cccc(O)c1
inactive: Potency [1] > 92 µM | Potency [2] > 92 µM | Potency [3] > 92 µM | Potency [4] > 92 µM | Potency [5] > 92 µM | outcome [6] | activity change, negative = cytotoxicity [7] 0.0315% | Potency [8] | Potency [9] | Potency [10] | Potency [12] | Potency [13] | Potency [14] | caspase-3 activation [15] 0.712% | outcome [16] | outcome [17] | outcome [18] | outcome [19]

C[C@@H]1O[C@@H](O[C@@H]2[C@@H](O)[C@H](OCCc3ccc(O)c(O)c3)O[C@H](CO[C@@H]3O[C@H](CO)[C@@H](O)[C@H](O)[C@H]3O)[C@H]2OC(=O)/C=C/c2ccc(O)c(O)c2)[C@H](O)[C@H](O)[C@H]1O
inactive: Potency [1] > 92 µM | Potency [2] > 92 µM | Potency [3] > 92 µM | Potency [4] > 92 µM | Potency [5] > 92 µM | outcome [6] | activity change, negative = cytotoxicity [7] -12.1% | Potency [8] | Potency [9] | Potency [10] | Potency [11] | Potency [12] | Potency [14] | caspase-3 activation [15] -3.29% | outcome [16] | outcome [17] | outcome [18] | outcome [19]

Nc1ccc(Cl)cc1[N+](=O)[O-]
inactive: Potency [1] > 92 µM | Potency [2] > 92 µM | Potency [3] > 92 µM | Potency [4] > 92 µM | Potency [5] > 92 µM | outcome [6] | activity change, negative = cytotoxicity [7] -24.6% | Potency [8] | Potency [9] | Potency [10] | Potency [11] | Potency [13] | Potency [14] | caspase-3 activation [15] -0.00309% | outcome [16] | outcome [17] | outcome [19]

Cc1ccccc1C(N)=O
inactive: Potency [1] > 92 µM | Potency [2] > 92 µM | Potency [4] > 92 µM | Potency [5] > 92 µM | outcome [6] | activity change, negative = cytotoxicity [7] -9.85% | Potency [8] | Potency [9] | Potency [10] | Potency [11] | Potency [12] | Potency [13] | outcome [16] | outcome [17] | outcome [18]

Cc1ccc(C)cc1
inactive: Potency [1] > 92 µM | Potency [2] > 92 µM | Potency [3] > 92 µM | Potency [4] > 92 µM | Potency [5] > 92 µM | outcome [6] | activity change, negative = cytotoxicity [7] -13.5% | Potency [8] | Potency [9] | Potency [10] | Potency [11] | Potency [12] | Potency [14] | caspase-3 activation [15] 2.23% | outcome [16] | outcome [17] | outcome [18] | outcome [19]

Cc1cc(C)cc(N)c1
inactive: Potency [1] > 92 µM | Potency [2] > 92 µM | Potency [3] > 92 µM | Potency [4] > 92 µM | Potency [5] > 92 µM | outcome [6] | activity change, negative = cytotoxicity [7] 0.732% | Potency [8] | Potency [11] | Potency [12] | Potency [13] | Potency [14] | outcome [16] | outcome [17] | outcome [18] | outcome [19]

O=[N+]([O-])c1ccccc1CCO
inactive: Potency [1] > 92 µM | Potency [2] > 92 µM | Potency [3] > 92 µM | Potency [4] > 92 µM | Potency [5] > 92 µM | outcome [6] | activity change, negative = cytotoxicity [7] -12.5% | Potency [8] | Potency [9] | Potency [10] | Potency [12] | Potency [13] | Potency [14] | caspase-3 activation [15] 0.961% | outcome [16] | outcome [17] | outcome [18] | outcome [19]
